# High-throughput results deposited in PubChem BioAssay by several laboratories.
# Most compounds without a hit are left out; they make up all but 1.9% or so of the library.
# PrP UTR inh – suppresses PrP 5' UTR mRNA reporter expression; cell-based PrP 5' UTR mRNA reporter, plate reader; AID 488862; inhibition, % (concentration not given with the values); actives 0.35% (n = 340,000); in the data active means inhibition above about 52%; further: 0 = median of the neutral control wells
# BJeLR lethal – BJeLR cell viability loss; BJeLR (HRASV12) viability, CellTiter-Glo ATP luminescence, 48 h; inhibition, % (no concentration beside the values); actives 0.17% (n = 300,000); in the data active means inhibition above about 50%
# SSB-PriA inh – K. pneumoniae PriA-SSBct interaction inhibition | AlphaScreen SSBct-PriA binding, biotinylated peptide | inhibition, % at 33 µM | actives 0.6% (n = 430,000); in the data active means inhibition mostly above about 37%, no sharp cut-off; inactive means mostly below about 20%;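 further: plate controls were negative control peptide for no effect and reference peptide for full effect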
# RecA splice inh – Mtb RecA intein splicing inhibition | P9WHJ3 | cell-free RecA intein splicing, fluorescence | inhibition, % (no concentration beside the values) | actives 0.75% (n = 290,000); in the data active means inhibition above about 30%;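 further: 0% = vehicle wells and 100% = reference inhibitor control wells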
# Target sequence (P9WHJ3 whole entry, looked up, canonical isoform): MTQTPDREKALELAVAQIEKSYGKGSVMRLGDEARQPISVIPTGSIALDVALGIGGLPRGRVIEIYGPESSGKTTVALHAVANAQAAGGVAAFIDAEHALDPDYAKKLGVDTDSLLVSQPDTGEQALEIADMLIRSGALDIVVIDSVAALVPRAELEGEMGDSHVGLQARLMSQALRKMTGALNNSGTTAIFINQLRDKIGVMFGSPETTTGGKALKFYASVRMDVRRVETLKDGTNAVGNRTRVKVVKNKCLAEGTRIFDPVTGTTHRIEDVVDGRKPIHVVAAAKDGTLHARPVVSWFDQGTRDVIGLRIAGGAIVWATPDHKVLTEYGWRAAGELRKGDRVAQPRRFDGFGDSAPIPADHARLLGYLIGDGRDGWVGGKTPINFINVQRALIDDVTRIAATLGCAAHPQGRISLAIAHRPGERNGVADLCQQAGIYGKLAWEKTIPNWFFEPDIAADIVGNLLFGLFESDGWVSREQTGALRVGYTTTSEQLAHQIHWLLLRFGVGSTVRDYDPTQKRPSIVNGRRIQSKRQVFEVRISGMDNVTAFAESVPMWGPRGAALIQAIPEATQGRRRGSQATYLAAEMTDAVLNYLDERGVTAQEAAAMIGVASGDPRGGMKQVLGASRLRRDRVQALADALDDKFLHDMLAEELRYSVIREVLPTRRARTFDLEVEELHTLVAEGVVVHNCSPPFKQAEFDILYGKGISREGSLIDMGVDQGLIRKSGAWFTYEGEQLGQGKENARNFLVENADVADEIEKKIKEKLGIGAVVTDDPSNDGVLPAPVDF
# PrPC surface inh – inhibitors of human cell surface prion protein PrPC; P04156; inhibition, % at 13.8 µM; TR-FRET read-out; actives 0.43% (n = 370,000); in the data active means inhibition above about 24%; further: 0% = median of the test wells and 100% = reference compound wells
# PfHsp40 yeast – restores yeast growth despite PfHsp40 toxicity; S. cerevisiae expressing PfHsp40, growth rescue, ATP luminescence; growth rescue, % at 12.5 µM; actives 0.68% (n = 340,000); in the data active means growth rescue above about 28%, passing the limit was not always enough;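 further: yeast W303a lacking pdr1 and pdr3 grown in galactose medium; growth measured after three days at 30 °C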
# The depositor's hits bear a star; nt = no result shown; + = active, no number; ! = not active in a repeat.
SMILES,PrP UTR inh,BJeLR lethal,SSB-PriA inh,RecA splice inh,PrPC surface inh,PfHsp40 yeast
CCCNC(=O)CC(C)=NNC(=O)COc1ccc(C)cc1Br,nt,nt,-6,nt,nt,nt
COc1ccc(S(=O)(=O)N(CC(C)C)C2CCS(=O)(=O)C2)cc1OC (stereo unspecified),-37,3,38*,5,-3,-2
O=C(CCn1cnc2ccccc2c1=O)NCC#CCOc1ccc2c(c1)OCO2,nt,nt,14,nt,nt,nt
Nc1c(Cl)ncnc1NN=Cc1ccc2ccccc2n1,nt,nt,54*,nt,nt,nt
O=C(Nc1nc2c(s1)CCCC2)C1CCN(c2ccc(-n3cccn3)nn2)CC1,nt,nt,48*,nt,nt,nt
CCCCc1oc2ccccc2c1C(=O)c1cc(I)c(OCCN(CC)CC)c(I)c1,-7,1,33,38*,3,1
O=C(Nc1nnc(-c2ccc(Br)s2)o1)C1CC1,nt,nt,-2,nt,nt,nt
CCCCNc1c(-c2ccc(SC(C)CC)cc2)nc2cnccn12 (stereo unspecified),-8,nt,-33,nt,nt,860*
CC(C)(C)C1CC=C2C(C#N)=C(N)C(C#N)(C#N)C(c3cccs3)C2C1 (stereo unspecified),nt,4,nt,19,nt,nt
O=C(Cc1ccc(-c2ccccc2)cc1)NCc1ccccc1,24,64*,3,-3,6,0
CC[n+]1c(/C=C/C=C/c2ccc(N(C)C)cc2)sc2ccccc21,5,13,61*,-3,-78,245*
Cc1cc(NC(=O)C2CCCN(S(=O)(=O)c3ccc(Cl)cc3)C2)n(C(C)C)n1 (stereo unspecified),nt,nt,-9,nt,nt,nt
Cc1ccc2nc(N(CCCn3ccnc3)C(=O)C3COc4ccccc4O3)sc2c1 (stereo unspecified),nt,nt,35*,nt,nt,nt
O=C(O)c1cc2ccccc2cn1,-11,nt,75*!,nt,-1,0
Nc1ccccc1Nc1c(F)c(F)nc(F)c1Cl,-31,-3,39*,8,0,0
Cc1ccsc1C(=O)Nc1nnc(-c2ccco2)o1,-2,1,50*,3,-9,-1
Cc1cccc(OCCCCn2c(CO)nc3ccccc32)c1C,nt,nt,5,nt,nt,nt
Cc1ccc(NC(=O)NCCn2ccnc2-c2ncccn2)cc1C,nt,nt,97*,nt,nt,nt
COc1ccc2nc(Sc3c([N+](=O)[O-])nc(C)n3Cc3ccccc3)[nH]c2c1,nt,-13,-16,29,7,nt
CCc1cccc(NC(=S)Nc2cccc3ccccc23)c1,-10,1,38*,7,4,-2
CCOC(=O)c1c(C)c(C(=O)N2CCc3ccccc3C2)c(C)n1CC,-17,-5,39*,8,1,2
O=C(Nc1ccc2c(c1)OCO2)c1ccc2sc([C@@H]3O[C@H](CO)[C@H](O)[C@H](O)[C@H]3O)nc2c1,nt,nt,nt,nt,-7,nt
CCCOc1ccc(N2C(=O)CC(N3CCC(O)(c4cccc(C(F)(F)F)c4)CC3)C2=O)cc1 (stereo unspecified),-24,1,-3,0,6,28*
Cc1ccc(S(=O)(=O)c2c(NS(=O)(=O)c3ccccc3)n(CCc3ccccc3)c3nc4ccccc4nc23)cc1,nt,nt,67*,nt,nt,nt
O=C(Cc1ccccc1)Nc1nnc(-c2ccco2)o1,0,3,1,-7,-2,-1
SMILES,PrP UTR inh,BJeLR lethal,SSB-PriA inh,RecA splice inh,PrPC surface inh,PfHsp40 yeast
Cc1nc(C(=O)NCCn2ncc3c(N4CCN(c5ccccc5)CC4)ncnc32)cs1,nt,nt,-12,nt,nt,nt
CCOc1ccccc1N1CCN(C(=O)c2cc(-c3cc(OC)ccc3OC)nc3ccccc23)CC1,-1,-8,3,18,-3,31*
O=C1C(Cl)=C(NCC2CCCO2)C(=O)N1c1ccccc1 (stereo unspecified),-22,4,-12,33*,2,2
O=C(Cc1ccc(Cl)cc1)c1c[nH]c(C(=O)NCc2cccnc2)c1,-9,78*,-8,1,4,0
O=C(Nc1ncn[nH]1)c1ncc(-c2ccc(Cl)cc2)o1,nt,nt,69*,nt,nt,nt
CC(C)N1CCC(CNS(=O)(=O)c2ccccc2)CC1,nt,nt,-17,nt,nt,nt
C/C=C/c1ccc(Oc2nc(C)nc3sc4c(c23)CCC4)c(OC)c1,nt,nt,-2,nt,nt,nt
COc1ccc(CCn2c(C)cc(C(=O)CSc3nnnn3C)c2C)cc1,-8,-1,6,0,-1,0
Cc1cc(=O)oc(C)c1C(=O)O,-18,-7,-18,-1,10,1
c1ccc(N2CCN(c3nc(NCc4ccco4)c4ccccc4n3)CC2)cc1,-15,7,40*,17,-10,1
COc1ccc(-c2nc3scc(CCNC(=O)c4cccc(C(F)(F)F)c4)n3n2)cc1OC,nt,nt,-8,nt,nt,nt
CC(=NNC(=S)N1CC2CCC(CC2)C1)c1nccs1,12,nt,57*,nt,-9,126*
N#CC1=C(N)Oc2cc(N)ccc2C1c1cccc(F)c1 (stereo unspecified),-20,33,6,-5,8,1
O=C(Nc1nc(-c2ccccn2)cs1)C1CC1c1ccccc1C(F)(F)F (stereo unspecified),nt,nt,14,nt,nt,nt
O=c1c2ccccc2nc(/C=C/c2ccc([N+](=O)[O-])cc2)n1CCCO,3,8,-5,-2,-30,0
COc1ccc(CCNC(=O)NCc2nn(C3CCCC3)c3c2CCCC3)cc1,nt,nt,-9,nt,nt,nt
O=C(Nc1nc2c(F)cc(F)cc2s1)c1ccccc1F,nt,nt,-2,nt,nt,nt
COc1ccc2sc(-c3ccccc3OC)c(C#Cc3cncn3C)c2c1,-3,nt,-3,nt,-18,5
Cc1cc(C(=O)N/N=C/c2cccc([N+](=O)[O-])c2)c2ccccc2n1,-4,0,nt,0,-4,34*
Cc1cc(C(=O)Nc2nnc(C3CCCCC3)o2)on1,nt,nt,-9,nt,nt,nt
O=c1[nH]c2sc3c(c2c(=O)n1Cc1ccco1)CCCC3,nt,nt,29,nt,nt,nt
O=S(=O)(Cc1noc2ccccc12)N1CCc2ccccc2C1,nt,nt,-4,nt,nt,nt
CCOC(=O)C1=C(Cc2ccc(C)cc2)C(=O)c2ccccc2C1=O,nt,24,nt,61*,-3,nt
Cn1nc([N+](=O)[O-])c(C(C#N)c2ccccn2)c(Cl)c1=O (stereo unspecified),9,nt,-1,46*,-8,1
CCN(CC)c1ccc(Nc2nc(-c3cccnc3)cs2)cc1,-89,-8,41*,-1,0,1
CC1=CC2=NC(=O)/C(=C\c3cccn3CCOc3cccc(C)c3)C(=N)N2O1,-17,3,4,9,2,44*
CC(=NNC(=S)N1CC2CCC(CC2)C1)c1cccc(C)n1,-9,nt,-10,nt,7,0
O=C(Nc1nc(-c2ccccc2)cs1)c1cc(Cl)ccc1[N+](=O)[O-],nt,nt,34,nt,nt,nt
COc1ccc(NC(=O)COc2ccc(C(=O)NCc3cccnc3)cc2OC)cc1,-12,nt,0,nt,7,-2
COc1cc(SC#N)ccc1N=Cc1c(C)[nH]n(-c2cccc3ccccc23)c1=O,nt,2,4,-2,nt,nt
